HT1080 IDH1KD tx: HT-1080 IDH1 knockdown cell toxicity (counter line) | HT-1080 IDH1 knockdown viability, ATP luminescence, 48 h | Potency, µM (series often up to 46.1 µM), without a hit: at the highest dose activity, negative = toxicity, most hits filed as cytotoxic | 360,000 compounds, 2% hits | AID 686971;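 note: 0% = DMSO wells and -100% = cell-free medium wells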
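In this qHTS, HT-1080 cells depleted of IDH1 are exposed for 48 h at 37 °C to compound titrations. Toxicity is scored from CellTiter-Glo luminescence, with DMSO as full viability and medium alone as none.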
KB-V1 MDR tox: kills drug-selected multidrug resistant KB-V1 cells; KB-V1 MDR cells viability, CellTiter-Glo, 72 h; Potency, µM (highest dose often 46.1 µM), actives largely listed as cytotoxic; 400,000 compounds, 3.4% hits; note: nearly all actives have a fitted effect of over 60% in size
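Cytotoxicity toward P-gp-expressing KB-V1 cells was determined as loss of CellTiter-Glo luminescence after 72 h at 37 degrees C. Compounds were tested in quantitative HTS format across a concentration range, with curves fitted to normalized data.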
TDP1 cell CPT: DT40-hTDP1 cell growth loss with CPT. 420,000 compounds, 12% hits. Potency, µM (series often up to 46.2 µM), inactives show at the top dose activity change, negative = growth inhibition, actives largely listed as inhibitors. AID 686979. chicken DT40 Tdp1-/-;hTDP1 cells + 20 nM CPT, ATP luminescence, 48 h; note: nearly all actives have a fitted effect of over 55% in size
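Cell growth measured by CellTiter-Glo luminescence after a minimum 48 h, 37 C compound exposure with 20 nM CPT in Tdp1-knockout DT40 cells stably expressing hTDP1, seeded 400/well; qHTS titration format.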
KB-3-1 tox: kills parental KB-3-1 adenocarcinoma cells; KB-3-1 viability, CellTiter-Glo ATP luminescence, 72 h; Potency, µM (titrated, usually from 46.1 µM), hits mostly cytotoxic; 400,000 compounds, 1.4% hits; AID 1347075; note: nearly all actives have a fitted effect of over 60% in size
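Parental KB-3-1 adenocarcinoma cells in phenol-red-free DMEM with 10% FBS were pin-treated with compounds at several concentrations, incubated 72 h at 37 °C, and viability read by CellTiter-Glo luminescence; concentration-effect curves were fitted after normalization.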
DT40 TDP1 no CPT: qHTS for Inhibitors of human tyrosyl-DNA phosphodiesterase 1 (TDP1): qHTS in cells in absence of CPT | Potency, µM (highest dose often 46.2 µM), for the others: at the highest dose activity change, negative = growth inhibition, usual class: inhibitors | 420,000 compounds, 15% hits | DT40 Tdp1-/- hTDP1 cells, no CPT, ATP luminescence, 48 h; note: nearly all actives have a fitted effect of over 55% in size
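DT40 Tdp1-/-;hTDP1 cells, no CPT (DMSO vehicle only), 400 cells/well; compounds pin-transferred; ≥48 hr, 37 °C; CellTiter-Glo 30 min RT dark, luminescence read.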
HT1080NT lethal: kills 2HG-producing HT-1080-NT fibrosarcoma cells | HT-1080-NT fibrosarcoma viability, CellTiter-Glo ATP luminescence, 48 h | Potency, µM (doses to about 46.1 µM), for inactives: top-dose activity, negative = less viability, actives largely listed as cytotoxic | 360,000 compounds, 1.6% hits;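 note: NT is the 2HG producing partner of a matched IDH1 knockdown line; 0% = DMSO-treated cells and -100% = media-only wells without cells; nearly all actives have a fitted effect of over 55% in size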
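750 cells/well, RPMI + 5% FBS; 2 h settle, compound pin-transfer, 48 h at 37 degrees C. CellTiter-Glo 10 min RT, luminescence. Normalized to DMSO and media-only wells.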
Numbers without * were called inactive; i = inactive; ? = inconclusive; / = no result given. An excerpt weighted towards active compounds, which were near 19% of everything screened. Calls come from the whole dose curve; as a rule, active = well fitted curve in the direction sought with a large enough effect; inconclusive = small, poorly fitted or top-dose-only effect, or another doubt; inactive = no such curve, though single readings can be large; an effect the other way counts as inactive or inconclusive. Unless noted, % is set by controls: 0 for no effect and ±100 for the full control effect; potency is the fitted concentration of half-maximal effect.

SMILES	HT1080 IDH1KD tx	KB-V1 MDR tox	TDP1 cell CPT	KB-3-1 tox	DT40 TDP1 no CPT	HT1080NT lethal
Cc1ccc(NC(=O)C(=O)NCC(c2cccnc2)N2CCN(C)CC2)cc1F (centres undefined)	/	i	-24%	i	-23%	/
CC(C)Cc1ccc(CN2CCCC(NC(=O)c3nn(C)c(=O)c4ccccc34)C2)cc1 (centres undefined)	-1%	i	?	i	?	-8%
CC(=O)Nc1cccc(NC(=O)CSc2ncc(-c3ccc(Cl)cc3)n2Cc2ccco2)c1	?	?	21µM*	?	21µM*	?
Cc1ccc(CNc2ncnc3c2cnn3-c2ccc(Cl)cc2)cc1	/	i	-29%	i	-20%	/
COC(=O)C(C(=O)OC)c1ccccc1CNS(=O)(=O)c1ccc(C)cc1	12%	?	?	i	-20%	0%
O=C(Nc1ccc(N2CCN(C(=O)c3cccs3)CC2)cc1)c1ccccc1F	-19%	7.3µM*	?	?	18µM*	-26%
CCC(C)C(NC(=O)C1CCC(C)CC1)C(=O)Nc1ccc(OC)cc1OC (centres undefined)	11%	i	?	i	-17%	6%
Cc1ccc(-c2cc(C(=O)N3CCCc4ccccc43)c3ccccc3n2)cc1	-1%	23µM*	?	?	23µM*	-3%
Cc1ccc(C(=O)N(Cc2nnc(-c3ccccc3Cl)o2)C2CC2)o1	-2%	i	?	i	18µM*	-3%
CC(=O)Nc1ccc(NC(=O)CSc2ncc(C(=O)Nc3ccc(Cl)cc3)c(=O)n2C)cc1	?	i	?	i	?	-26%
CCOCCCNC(=O)CSCc1nc(-c2ccc(SC)cc2)oc1C	-3%	i	?	i	?	5%
Cc1cc2oc(C(=O)N(Cc3ccccc3F)C3CCS(=O)(=O)C3)c(C)c2cc1Cl (centres undefined)	/	i	?	i	16µM*	/
COc1cc2oc(=O)c(CC(=O)NCCc3ccccc3F)c(C)c2cc1OC	/	i	1%	i	-16%	/
COc1ccc(C2=Nn3c(nnc3-c3ccccc3OC)SC2)cc1OC1CCOC1 (centres undefined)	/	3.3µM*	/	0.65µM*	/	/
O=C(Nc1ccc2c(c1)CCCN2C(=O)c1ccccc1)c1ccccc1	?	i	?	?	15µM*	?
CN(c1ccccc1)S(=O)(=O)c1cc(C(=O)OCC(N)=O)ccc1Cl	15%	i	-4%	i	?	16%
O=C(NC1CCCCC1)c1nc(C2CCNCC2)oc1-c1ccccc1	?	i	?	i	?	?
CCCCNCC1C(Oc2ccc(Cl)cc2)C(=O)N1c1ccccc1C (centres undefined)	23µM*	i	?	i	15µM*	?
CCC1=Nc2cc(C(=O)NCC3CCCO3)ccc2Sc2ccc(Cl)cc21 (centres undefined)	16µM*	i	3.7µM*	9.2µM*	4.1µM*	?
COc1cc(OC)c(C2Nc3c(C)cccc3-c3cc(C)nn32)cc1OC (centres undefined)	/	i	?	i	?	/
CCOC(=O)c1c(NC(=O)COC(=O)CCCOc2ccc(OC)cc2)sc(C(=O)N(C)C)c1C	-5%	i	-1%	i	?	-2%
O=S(=O)(Nc1cccc(F)c1)c1ccc2[nH]c3c(c2c1)CCCCC3	/	i	21µM*	i	?	/
CC(C)(C)OC(=O)CNC(=O)c1nc[nH]c1C(=O)NCc1ccc(CNC(=O)OC(C)(C)C)cc1	1%	i	18µM*	?	15µM*	-6%
COc1ccc(CN2CCc3c(c(=O)n4ncc(C(=O)N5CCN(c6ccc(F)cc6)CC5)c4n3C)C2)cc1	/	i	2.3µM*	?	1.8µM*	/
Cc1nnsc1C(=O)Oc1ccc(Cl)cc1	/	i	-1%	i	6%	/
